Assay results published in PubChem BioAssay (NCI).
About 83,000 compounds went through this panel and 20% of them were active in at least one assay; those are over-represented in the sample as a whole.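 Results are percent growth after 48 hours of single-concentration exposure. 100 means growth as in untreated cells, lower positive values show inhibition; negative values down to -100 show cell death.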 Unmarked numbers belong to inactive results. Calls of active or inactive are those of the source. The calls were made as follows: active = growth percent below 10; inactive = the rest.

Key:
Assay in all cases: NCI-60 one-dose screen, 48 h (100 = growth as untreated, 0 = no growth, -100 = all killed)
Settings in all cases: 10 µM unless noted
SK-MEL-2 melanoma = test system: SK-MEL-2 melanoma
EKVX NSCLC = test system: EKVX NSCLC
SN12C renal = test system: SN12C renal
UO-31 renal = test system: UO-31 renal
TK-10 renal = test system: TK-10 renal
ACHN renal = test system: ACHN renal
CAKI-1 renal = test system: CAKI-1 renal
A498 renal = test system: A498 renal
CCRF-CEM leukemia = test system: CCRF-CEM leukemia
MOLT-4 leukemia = test system: MOLT-4 leukemia
SR leukemia = test system: SR leukemia
RPMI-8226 leukemia = test system: RPMI-8226 leukemia
OVCAR-8 ovarian = test system: OVCAR-8 ovarian
OVCAR-5 ovarian = test system: OVCAR-5 ovarian
OVCAR-4 ovarian = test system: OVCAR-4 ovarian
SK-OV-3 ovarian = test system: SK-OV-3 ovarian
IGROV1 ovarian = test system: IGROV1 ovarian
OVCAR-3 ovarian = test system: OVCAR-3 ovarian
HS 578T breast = test system: HS 578T breast
NCI/ADR-RES ovarian = test system: NCI/ADR-RES ovarian

SMILES	growth (SK-MEL-2 melanoma)	growth (EKVX NSCLC)	growth (SN12C renal)	growth (UO-31 renal)	growth (TK-10 renal)	growth (ACHN renal)	growth (CAKI-1 renal)	growth (A498 renal)	growth (CCRF-CEM leukemia)	growth (MOLT-4 leukemia)	growth (SR leukemia)	growth (RPMI-8226 leukemia)	growth (OVCAR-8 ovarian)	growth (OVCAR-5 ovarian)	growth (OVCAR-4 ovarian)	growth (SK-OV-3 ovarian)	growth (IGROV1 ovarian)	growth (OVCAR-3 ovarian)	growth (HS 578T breast)	growth (NCI/ADR-RES ovarian)
CCOC(=O)/C=C1\S/C(=N\Nc2cc(=O)[nH]c3ccc(OC)cc23)N(c2ccccc2)C1=O	106%	106%	96.8%	82.4%	117%	96.8%	88.5%	112%	65.1%	95.4%	50.4%	87.2%	98.7%	106%	82.7%	104%	92.2%	95.8%	103%	104%
C#C[C@]1(O)CC[C@H]2[C@@H]3CC=C4c5sc(-c6ccccc6)nc5CC[C@]4(C)[C@H]3CC[C@@]21C	92%	92.8%	88.2%	77%	126%	85.6%	55.2%	91%	67.4%	63.8%	30.9%	-12.6% (active)	101%	85.6%	106%	111%	95.8%	106%	62%	94.4%
O=C(Nc1cccc(Cl)c1)Oc1c(Cl)c(Cl)c(Cl)c(Cl)c1Cl	100%	78.9%	97.1%	72.1%	125%	95.6%	88.2%	78.8%	94.4%	96%	96.3%	95.4%	98.9%	95.2%	89%	85%	87.8%	101%	82.8%	103%
CCN1C(=O)N(CC)C2C1NN=c1s/c(=C\c3ccccc3)c(=O)n12 (stereo not given)	42.5%	47.1%	26.5%	37.9%	65.6%	30.2%	27.1%	9.75% (active)	6.04% (active)	10.9%	14.8%	11.6%	-9.95% (active)	30.2%	48.1%	33.5%	19.8%	-7.69% (active)	16.8%	2.31% (active)
N#C/C(Sc1nc2sc3c(c2c(=O)n1Cc1ccccc1)CCCC3)=C1/SC=C(c2ccc(Cl)cc2)N1c1ccccc1	106%	106%	98%	63.7%	107%	92.7%	91.4%	120%	0.897% (active)	92.3%	25.4%	68.3%	61.6%	83.7%	93.5%	88.6%	38.2%	112%	75.2%	83.5%
Cn1cc(-c2nc(-c3c[nH]c4ccncc34)cs2)c2cc(F)ccc21	-58.7% (active)	-75.4% (active)	-87.9% (active)	-93.2% (active)	-49.3% (active)	-99.6% (active)	-90.9% (active)	-63.5% (active)	-41.6% (active)	-58.3% (active)	-36.8% (active)	-36.5% (active)	-60.1% (active)	-91.1% (active)	-54.4% (active)	62.1%	-87.2% (active)	-94.7% (active)	-44.9% (active)	-73.7% (active)
CCN1C(=O)N(CC)C2C1NN=c1s/c(=C\c3ccc([N+](=O)[O-])cc3)c(=O)n12 (stereo not given)	70.4%	52.3%	29.6%	37.5%	69.1%	41.9%	37.1%	18.6%	11.2%	15.8%	19.9%	24.3%	15.3%	35%	47.7%	42.8%	22.6%	7.68% (active)	17.1%	9.89% (active)
O=C(/C=C\c1ccc(O)c(O)c1)c1ccccc1O	125%	73.3%	71.9%	49.6%	88.7%	78.3%	8.01% (active)	98.9%	14.7%	49.1%	-13.3% (active)	5.13% (active)	69.4%	103%	74.9%	97%	46.3%	73.8%	91.8%	74.3%
COc1cc(OCc2cccc(-c3ccc4c(c3)OCCO4)c2C)cc(OC)c1C=O	58.3%	53.7%	68.2%	51%	43.4%	48%	25.9%	-10.4% (active)	59.1%	56.4%	37.3%	29.6%	70.4%	68.7%	35.9%	93.2%	68.1%	60.5%	75.9%	70.4%
O=C1/C(=C/c2ccccc2)COc2ccc(O)cc21	104%	105%	91.7%	76.4%	106%	101%	93.5%	99.5%	21.5%	78.6%	17.6%	-16.5% (active)	95.9%	104%	99.5%	124%	105%	98.7%	107%	104%
COc1cc2c(cc1-c1c(C)noc1C)ncc1nc(C3CCOCC3)n(C3CCC(OC(F)F)CC3)c12 (stereo not given)	63.5%	60.9%	79.8%	14.5%	21.4%	54.2%	42.6%	41.7%	58.9%	68.6%	36.4%	18%	69.1%	71%	48.8%	17.3%	55.7%	44.7%	54.9%	53.7%
O=C1CCc2c(sc3[nH]c(=S)n(-c4cc(C(F)(F)F)cc(C(F)(F)F)c4)c(=O)c23)C1	-31.3% (active)	-8.72% (active)	8.54% (active)	-57.5% (active)	2.81% (active)	3.08% (active)	0.877% (active)	-18.2% (active)	1.71% (active)	11%	13.4%	-23.7% (active)	1.35% (active)	-24.4% (active)	4.84% (active)	-18.7% (active)	-10.5% (active)	-13.3% (active)	-6.29% (active)	-13.4% (active)
COc1ccc(-n2c(=O)n(-c3ccc(-c4nc5ccc(F)cc5s4)cc3)c(=O)c3cccnc32)cc1	103%	91.6%	100%	75.6%	119%	103%	85.3%	98.2%	102%	97.7%	104%	91.6%	93.1%	108%	104%	86.6%	90.5%	106%	101%	103%
O=C1NC(=O)C(=Cc2cc(-c3ccc(Cl)cc3)n(-c3ccccc3)n2)C(=O)N1	106%	91.6%	92.5%	86.6%	88.3%	95.2%	92.8%	93.5%	92.7%	92.4%	93.7%	92.1%	101%	91.5%	103%	105%	93.1%	111%	95.5%	107%
C=CC(=O)NCc1cccc(Nc2ncc(Br)c(NCCCNC(=O)C3CCC3)n2)c1	-50% (active)	-27.1% (active)	1.99% (active)	-9.45% (active)	-17.4% (active)	7.42% (active)	-25.3% (active)	-59.5% (active)	1.57% (active)	-5.38% (active)	2.53% (active)	-14.7% (active)	5.56% (active)	10.2%	-2% (active)	-42% (active)	1.89% (active)	-33.4% (active)	-14.1% (active)	35.8%
